Tests used:
Assay in all cases: DAPPL (digital affinity profiling via proximity ligation, sequencing); 10 mM Tris-HCl pH 7.5, 50 mM NaCl, 1 mM DTT, 4% glycerol, room temperature, 30 min; GST-TFs on glutathione beads, 16-mer random dsDNA library, 0.1% formaldehyde crosslink after washing; high values mean tight binding
Conditions in all cases: protein: recombinant; tags: N-terminal GST; dsDNA, one strand shown
FLI1 = target: T1, FLI1 (Homo sapiens, UniProt Q01543 1-452)
T1 sequence: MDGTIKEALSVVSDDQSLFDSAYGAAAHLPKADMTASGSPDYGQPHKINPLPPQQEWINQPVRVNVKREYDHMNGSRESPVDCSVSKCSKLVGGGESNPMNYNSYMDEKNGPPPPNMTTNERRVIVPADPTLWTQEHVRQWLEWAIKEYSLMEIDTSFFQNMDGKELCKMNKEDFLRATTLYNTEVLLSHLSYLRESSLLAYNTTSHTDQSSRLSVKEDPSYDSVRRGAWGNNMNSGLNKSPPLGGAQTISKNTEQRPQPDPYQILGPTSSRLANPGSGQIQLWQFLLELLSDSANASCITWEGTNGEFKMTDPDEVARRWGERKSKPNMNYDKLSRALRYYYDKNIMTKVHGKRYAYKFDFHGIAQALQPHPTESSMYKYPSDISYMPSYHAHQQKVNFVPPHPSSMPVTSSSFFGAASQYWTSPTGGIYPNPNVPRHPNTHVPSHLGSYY
Procedure, shortened: (§1)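 Human transcription factors were made in yeast as GST fusions, captured on glutathione beads and barcoded with DNA. With a tag-only sample included, the pool was incubated with 200 nmole of a random double-stranded 16-mer DNA library in Tris/NaCl/DTT/glycerol buffer at room temperature for 30 min, then crosslinked with 0.1% formaldehyde after washing, ligated by proximity, amplified and sequenced. For binding signal, each hexamer's read frequency for a factor is divided by its frequency for the tag-only sample.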

ELK1 = target: T2, ELK1 (Homo sapiens, UniProt P19419 1-428)
T2 sequence: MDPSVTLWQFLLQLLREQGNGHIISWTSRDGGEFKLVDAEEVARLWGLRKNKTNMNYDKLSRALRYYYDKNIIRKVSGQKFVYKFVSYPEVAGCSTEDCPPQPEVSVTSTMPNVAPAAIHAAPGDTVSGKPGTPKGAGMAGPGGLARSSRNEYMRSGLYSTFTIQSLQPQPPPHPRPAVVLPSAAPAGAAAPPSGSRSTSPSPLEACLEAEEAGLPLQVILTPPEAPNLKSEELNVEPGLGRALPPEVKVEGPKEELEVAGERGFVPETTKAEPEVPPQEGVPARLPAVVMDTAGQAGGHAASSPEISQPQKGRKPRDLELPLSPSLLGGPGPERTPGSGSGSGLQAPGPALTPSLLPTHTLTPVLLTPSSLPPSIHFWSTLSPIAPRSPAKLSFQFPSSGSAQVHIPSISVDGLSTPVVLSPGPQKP
Procedure, shortened: as §1

GABPA = target: T3, GABPA (Homo sapiens, UniProt Q06546 1-454)
T3 sequence: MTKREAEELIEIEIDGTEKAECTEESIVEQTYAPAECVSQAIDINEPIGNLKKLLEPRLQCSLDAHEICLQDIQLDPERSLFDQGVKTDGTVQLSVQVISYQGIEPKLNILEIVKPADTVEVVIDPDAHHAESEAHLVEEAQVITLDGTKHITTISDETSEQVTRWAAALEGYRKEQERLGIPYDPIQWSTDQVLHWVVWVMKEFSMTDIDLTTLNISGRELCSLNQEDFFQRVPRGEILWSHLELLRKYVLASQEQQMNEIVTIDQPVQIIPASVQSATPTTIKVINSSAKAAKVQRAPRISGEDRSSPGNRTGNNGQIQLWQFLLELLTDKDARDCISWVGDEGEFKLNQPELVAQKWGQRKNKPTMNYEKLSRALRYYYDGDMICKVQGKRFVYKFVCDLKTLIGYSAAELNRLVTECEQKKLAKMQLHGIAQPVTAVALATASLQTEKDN
Procedure, shortened: as §1

ERG = target: T4, ERG (Homo sapiens, UniProt P11308 1-479)
T4 sequence: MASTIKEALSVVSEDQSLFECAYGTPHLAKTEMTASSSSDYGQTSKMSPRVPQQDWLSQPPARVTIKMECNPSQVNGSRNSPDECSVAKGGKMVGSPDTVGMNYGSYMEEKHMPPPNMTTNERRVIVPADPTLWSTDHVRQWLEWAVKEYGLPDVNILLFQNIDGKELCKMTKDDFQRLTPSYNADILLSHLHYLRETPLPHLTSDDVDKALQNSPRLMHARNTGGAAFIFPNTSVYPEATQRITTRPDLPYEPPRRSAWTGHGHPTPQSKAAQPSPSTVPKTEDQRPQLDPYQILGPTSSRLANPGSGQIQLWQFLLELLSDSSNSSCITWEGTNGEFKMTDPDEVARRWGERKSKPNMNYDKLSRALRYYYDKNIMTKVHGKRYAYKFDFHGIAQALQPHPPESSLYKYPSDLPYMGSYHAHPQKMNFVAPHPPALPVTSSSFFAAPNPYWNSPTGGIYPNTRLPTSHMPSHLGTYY
Procedure, shortened: as §1

ELF1 = ELF1 (Homo sapiens, UniProt P32519 1-619)
ELF1, sequence (P32519 whole entry): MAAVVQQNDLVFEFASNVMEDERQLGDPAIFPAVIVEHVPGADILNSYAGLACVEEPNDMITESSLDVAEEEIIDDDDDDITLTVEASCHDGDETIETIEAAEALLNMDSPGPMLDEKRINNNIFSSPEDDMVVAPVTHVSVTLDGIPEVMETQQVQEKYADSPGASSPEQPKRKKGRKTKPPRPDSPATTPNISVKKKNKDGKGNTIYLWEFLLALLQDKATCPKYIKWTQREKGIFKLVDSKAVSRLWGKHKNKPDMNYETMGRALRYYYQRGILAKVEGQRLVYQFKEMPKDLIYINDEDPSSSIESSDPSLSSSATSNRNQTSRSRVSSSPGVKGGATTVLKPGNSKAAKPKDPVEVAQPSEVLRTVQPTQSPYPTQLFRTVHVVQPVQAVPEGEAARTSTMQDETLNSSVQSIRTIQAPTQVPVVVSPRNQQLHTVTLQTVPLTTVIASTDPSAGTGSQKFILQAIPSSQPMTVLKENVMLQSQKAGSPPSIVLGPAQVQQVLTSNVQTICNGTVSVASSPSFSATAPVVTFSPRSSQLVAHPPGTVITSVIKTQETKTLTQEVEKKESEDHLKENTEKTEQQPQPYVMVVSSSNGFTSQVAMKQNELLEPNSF
Procedure, shortened: as §1

EHF = target: T5, EHF (Homo sapiens, UniProt Q9NZC4 1-300)
T5 sequence: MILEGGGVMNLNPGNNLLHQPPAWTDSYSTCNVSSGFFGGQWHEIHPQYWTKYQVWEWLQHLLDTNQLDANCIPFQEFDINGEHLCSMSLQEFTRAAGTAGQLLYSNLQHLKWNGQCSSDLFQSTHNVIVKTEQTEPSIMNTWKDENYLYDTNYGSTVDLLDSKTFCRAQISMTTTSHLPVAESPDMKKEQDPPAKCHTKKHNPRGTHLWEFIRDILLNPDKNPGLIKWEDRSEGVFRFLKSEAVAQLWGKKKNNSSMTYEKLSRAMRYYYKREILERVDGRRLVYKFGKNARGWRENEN
Procedure, shortened: as §1

SPI1 = SPI1 (Homo sapiens, UniProt P17947 1-270)
Procedure, shortened: as §1

SPIB = SPIB (Homo sapiens, UniProt Q01892 1-262)
SPIB, sequence (Q01892 whole entry): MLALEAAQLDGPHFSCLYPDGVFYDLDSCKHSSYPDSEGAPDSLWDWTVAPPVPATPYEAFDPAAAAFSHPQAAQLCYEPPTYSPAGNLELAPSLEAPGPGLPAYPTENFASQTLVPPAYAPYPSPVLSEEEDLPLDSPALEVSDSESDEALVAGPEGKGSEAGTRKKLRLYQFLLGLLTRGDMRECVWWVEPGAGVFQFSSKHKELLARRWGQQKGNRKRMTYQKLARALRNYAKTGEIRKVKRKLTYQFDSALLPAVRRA
Procedure, shortened: as §1

ELK3 = target: T6, ELK3 (Homo sapiens, UniProt P41970 1-407)
T6 sequence: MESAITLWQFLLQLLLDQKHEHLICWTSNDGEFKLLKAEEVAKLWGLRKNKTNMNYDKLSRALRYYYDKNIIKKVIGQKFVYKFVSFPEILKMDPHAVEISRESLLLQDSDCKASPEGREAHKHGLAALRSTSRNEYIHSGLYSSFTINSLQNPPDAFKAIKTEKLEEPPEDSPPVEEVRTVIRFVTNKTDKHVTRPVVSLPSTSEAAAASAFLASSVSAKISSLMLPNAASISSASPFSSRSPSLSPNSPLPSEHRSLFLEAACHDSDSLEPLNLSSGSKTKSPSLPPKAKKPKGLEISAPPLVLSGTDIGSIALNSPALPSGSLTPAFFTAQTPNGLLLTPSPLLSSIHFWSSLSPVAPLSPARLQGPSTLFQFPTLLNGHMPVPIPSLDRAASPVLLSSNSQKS
Procedure, shortened: as §1

FEV = target: T7, FEV (Homo sapiens, UniProt Q99581 1-238)
T7 sequence: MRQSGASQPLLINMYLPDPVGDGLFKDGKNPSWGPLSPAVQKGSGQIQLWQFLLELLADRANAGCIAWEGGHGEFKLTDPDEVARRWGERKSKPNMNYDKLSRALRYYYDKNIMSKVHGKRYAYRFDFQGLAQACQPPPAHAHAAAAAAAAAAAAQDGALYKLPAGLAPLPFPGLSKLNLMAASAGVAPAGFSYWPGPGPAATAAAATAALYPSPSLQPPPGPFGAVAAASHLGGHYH
Procedure, shortened: as §1

ETV5 = ETV5 (Homo sapiens, UniProt P41161 1-510)
ETV5, sequence (P41161 whole entry): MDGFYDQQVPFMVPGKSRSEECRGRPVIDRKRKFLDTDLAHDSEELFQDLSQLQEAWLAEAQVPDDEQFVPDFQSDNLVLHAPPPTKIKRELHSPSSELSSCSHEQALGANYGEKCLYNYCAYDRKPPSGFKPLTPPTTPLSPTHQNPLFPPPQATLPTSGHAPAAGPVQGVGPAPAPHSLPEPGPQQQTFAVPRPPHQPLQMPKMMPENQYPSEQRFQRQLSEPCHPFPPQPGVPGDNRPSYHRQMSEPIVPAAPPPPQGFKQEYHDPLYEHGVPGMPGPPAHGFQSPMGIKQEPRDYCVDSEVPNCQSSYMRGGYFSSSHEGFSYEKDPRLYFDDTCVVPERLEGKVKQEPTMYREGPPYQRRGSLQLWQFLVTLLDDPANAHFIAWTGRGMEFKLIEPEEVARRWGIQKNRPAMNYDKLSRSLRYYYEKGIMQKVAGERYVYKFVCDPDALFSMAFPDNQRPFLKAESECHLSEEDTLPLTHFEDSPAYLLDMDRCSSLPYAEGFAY
Procedure, shortened: as §1

SPIC = target: T8, SPIC (Homo sapiens, UniProt Q8N5J4 1-248)
T8 sequence: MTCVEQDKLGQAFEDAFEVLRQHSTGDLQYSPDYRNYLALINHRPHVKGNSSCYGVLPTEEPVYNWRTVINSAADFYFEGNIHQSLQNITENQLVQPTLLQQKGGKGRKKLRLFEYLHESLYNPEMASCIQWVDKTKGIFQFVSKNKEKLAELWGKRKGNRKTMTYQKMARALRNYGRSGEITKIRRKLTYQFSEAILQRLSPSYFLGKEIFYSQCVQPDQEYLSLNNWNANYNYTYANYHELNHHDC
Procedure, shortened: as §1

ELF4 = ELF4 (Homo sapiens, UniProt Q99607 1-663)
ELF4, sequence (Q99607 whole entry): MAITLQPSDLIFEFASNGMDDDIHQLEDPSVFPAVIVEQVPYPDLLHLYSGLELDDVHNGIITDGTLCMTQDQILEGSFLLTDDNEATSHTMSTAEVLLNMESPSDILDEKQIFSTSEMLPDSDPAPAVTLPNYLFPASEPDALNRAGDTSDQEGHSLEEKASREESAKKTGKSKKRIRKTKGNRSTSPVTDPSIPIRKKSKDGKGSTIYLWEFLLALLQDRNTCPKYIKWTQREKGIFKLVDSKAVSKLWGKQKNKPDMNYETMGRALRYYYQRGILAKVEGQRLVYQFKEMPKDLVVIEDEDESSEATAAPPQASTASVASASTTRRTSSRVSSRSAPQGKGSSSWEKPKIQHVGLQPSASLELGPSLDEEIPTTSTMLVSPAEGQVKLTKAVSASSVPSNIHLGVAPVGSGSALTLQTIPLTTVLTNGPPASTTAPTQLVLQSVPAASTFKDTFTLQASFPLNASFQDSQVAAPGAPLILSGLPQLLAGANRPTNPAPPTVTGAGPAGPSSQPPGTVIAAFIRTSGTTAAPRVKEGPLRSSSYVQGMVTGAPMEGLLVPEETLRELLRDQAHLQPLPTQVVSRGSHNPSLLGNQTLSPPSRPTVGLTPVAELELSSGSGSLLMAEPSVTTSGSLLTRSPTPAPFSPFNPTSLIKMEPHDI
Procedure, shortened: as §1

ELK4 = target: T9, ELK4 (Homo sapiens, UniProt P28324-2 1-405)
T9 sequence: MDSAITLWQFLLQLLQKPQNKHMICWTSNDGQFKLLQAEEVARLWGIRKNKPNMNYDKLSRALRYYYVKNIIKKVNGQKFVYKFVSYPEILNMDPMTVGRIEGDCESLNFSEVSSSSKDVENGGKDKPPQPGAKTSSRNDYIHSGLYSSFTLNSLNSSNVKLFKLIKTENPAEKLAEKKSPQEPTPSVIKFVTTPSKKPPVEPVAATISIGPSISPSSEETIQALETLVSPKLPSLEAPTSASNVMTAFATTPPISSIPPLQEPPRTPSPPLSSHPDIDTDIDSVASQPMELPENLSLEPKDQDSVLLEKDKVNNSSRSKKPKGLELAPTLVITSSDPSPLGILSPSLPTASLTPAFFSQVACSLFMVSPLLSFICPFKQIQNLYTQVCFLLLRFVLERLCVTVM
Procedure, shortened: as §1

ETV2 = target: T10, ETV2 (Homo sapiens, UniProt O00321 1-342)
T10 sequence: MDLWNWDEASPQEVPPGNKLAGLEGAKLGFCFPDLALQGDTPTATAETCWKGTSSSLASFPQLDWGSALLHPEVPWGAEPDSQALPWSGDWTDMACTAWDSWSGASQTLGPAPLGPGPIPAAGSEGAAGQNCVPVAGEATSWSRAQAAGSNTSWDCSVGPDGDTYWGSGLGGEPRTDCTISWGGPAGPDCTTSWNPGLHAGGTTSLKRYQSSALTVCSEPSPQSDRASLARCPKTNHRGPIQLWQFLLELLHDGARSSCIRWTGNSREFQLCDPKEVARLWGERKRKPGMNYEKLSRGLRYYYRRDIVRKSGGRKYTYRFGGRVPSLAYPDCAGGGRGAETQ
Procedure, shortened: as §1

ELF3 = target: T11, ELF3 (Homo sapiens, UniProt P78545 1-371)
T11 sequence: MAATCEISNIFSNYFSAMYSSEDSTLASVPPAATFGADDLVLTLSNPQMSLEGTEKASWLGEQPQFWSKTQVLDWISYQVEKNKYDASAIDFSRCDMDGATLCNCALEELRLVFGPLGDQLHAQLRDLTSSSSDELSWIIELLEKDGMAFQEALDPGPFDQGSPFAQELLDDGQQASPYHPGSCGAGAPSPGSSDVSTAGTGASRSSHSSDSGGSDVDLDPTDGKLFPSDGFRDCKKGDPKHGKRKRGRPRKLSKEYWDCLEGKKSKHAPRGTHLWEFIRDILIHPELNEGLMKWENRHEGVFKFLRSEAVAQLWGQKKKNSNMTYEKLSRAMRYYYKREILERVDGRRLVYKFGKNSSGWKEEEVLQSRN
Procedure, shortened: as §1

CRX = CRX (Homo sapiens, UniProt O43186 1-299)
CRX, sequence (O43186 whole entry): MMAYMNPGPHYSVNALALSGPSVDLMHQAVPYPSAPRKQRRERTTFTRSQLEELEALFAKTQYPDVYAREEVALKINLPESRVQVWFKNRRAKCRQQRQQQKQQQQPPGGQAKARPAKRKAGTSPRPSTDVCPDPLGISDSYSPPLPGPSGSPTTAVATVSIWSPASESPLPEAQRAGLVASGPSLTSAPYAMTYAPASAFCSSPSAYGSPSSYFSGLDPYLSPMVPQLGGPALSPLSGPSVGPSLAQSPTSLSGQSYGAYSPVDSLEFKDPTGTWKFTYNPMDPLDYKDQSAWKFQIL
Procedure, shortened: as §1

ETV1 = ETV1 (Homo sapiens, UniProt P50549 1-477)
ETV1, sequence (P50549 whole entry): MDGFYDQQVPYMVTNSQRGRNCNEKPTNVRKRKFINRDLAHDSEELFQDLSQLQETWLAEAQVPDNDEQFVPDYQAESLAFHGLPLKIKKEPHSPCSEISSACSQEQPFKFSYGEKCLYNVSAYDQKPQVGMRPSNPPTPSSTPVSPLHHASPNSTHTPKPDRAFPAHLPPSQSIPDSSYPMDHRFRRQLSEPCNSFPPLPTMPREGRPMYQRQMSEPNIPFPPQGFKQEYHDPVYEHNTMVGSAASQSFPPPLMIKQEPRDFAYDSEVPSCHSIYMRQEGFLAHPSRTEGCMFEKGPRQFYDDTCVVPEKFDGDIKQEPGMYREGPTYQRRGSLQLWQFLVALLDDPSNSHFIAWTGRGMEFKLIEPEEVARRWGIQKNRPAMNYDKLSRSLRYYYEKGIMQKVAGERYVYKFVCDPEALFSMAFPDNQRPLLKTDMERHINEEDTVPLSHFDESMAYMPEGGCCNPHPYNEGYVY
Procedure, shortened: as §1

Sequence: TGCAAT
- binding signal (FLI1): 1.18 fold enrichment (6-mer frequency, TF over GST control)
- binding signal (ELK1): 1.21 fold enrichment (6-mer frequency, TF over GST control)
- binding signal (GABPA): 1.15 fold enrichment (6-mer frequency, TF over GST control)
- binding signal (ERG): 1.09 fold enrichment (6-mer frequency, TF over GST control)
- binding signal (ELF1): 1.18 fold enrichment (6-mer frequency, TF over GST control)
- binding signal (EHF): 1.12 fold enrichment (6-mer frequency, TF over GST control)
- binding signal (SPI1): 1.19 fold enrichment (6-mer frequency, TF over GST control)
- binding signal (SPIB): 1.16 fold enrichment (6-mer frequency, TF over GST control)
- binding signal (ELK3): 1.19 fold enrichment (6-mer frequency, TF over GST control)
- binding signal (FEV): 1.2 fold enrichment (6-mer frequency, TF over GST control)
- binding signal (ETV5): 1.21 fold enrichment (6-mer frequency, TF over GST control)
- binding signal (SPIC): 1.14 fold enrichment (6-mer frequency, TF over GST control)
- binding signal (ELF4): 1.2 fold enrichment (6-mer frequency, TF over GST control)
- binding signal (ELK4): 1.28 fold enrichment (6-mer frequency, TF over GST control)
- binding signal (ETV2): 1.04 fold enrichment (6-mer frequency, TF over GST control)
- binding signal (ELF3): 1.24 fold enrichment (6-mer frequency, TF over GST control)
- binding signal (CRX): 1.03 fold enrichment (6-mer frequency, TF over GST control)
- binding signal (ETV1): 1.26 fold enrichment (6-mer frequency, TF over GST control)
